Compound activity: PubChem BioAssay, National Center for Advancing Translational Sciences (NCATS)
GRP78 ERSR act = qHTS for Inducers of the Endoplasmic Reticulum Stress Response (ERSR) in Human Glioma: qHTS | U87-MG GRP78 promoter luciferase reporter, 16 h | Potency, µM, without a hit: at the highest dose activation, hits mostly activators | 420,000 compounds, 0.02% hits; also: potency is read from the fitted curve at half-maximal effect; series mostly up to about 76 µM; % of control where 0% means no effect; nearly all actives have a fitted effect of over 35% in size
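ERSR induction read as luciferase luminescence (Bright-Glo, 10 min at room temperature) in stably transfected human U87-MG glioma cells exposed to compounds for 16 h, using GRP78 as sensor.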
Nrf2 ARE act = qHTS of Nrf2 Activators; AREc32 ARE-luciferase reporter (MCF7-derived line), luminescence, 24 h; Potency, µM (series often up to 46.1 µM), without a hit: top-dose activation, hits mostly activators; 410,000 compounds, 0.31% hits; AID 624171, 2012; also: potency is read from the fitted curve at half-maximal effect; % of control where 0% means no effect; nearly all actives have a fitted effect of over 65% in size
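Cells of the AREc32 ARE-luciferase line are plated in OPTI-MEM containing 5% FBS and left overnight at 37 deg C. Compounds are pinned in, incubation continues 24 hr, and firefly luciferase signal is then measured.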
TSG101-PTAP inh = qHTS Assay for Iinhibitors of HIV-1 Budding by Blocking the Interaction of PTAP/TSG101; Tumor susceptibility gene 101 protein (Homo sapiens), Q99816; Fluorescence polarization, FITC-PTAP peptide / Tsg101 binding; Potency, µM (series often up to 115 µM), without a hit: top-dose activity change, negative = inhibition, actives largely listed as inhibitors; 340,000 tested, under 10 active; active = well fitted inhibition curve with a large enough effect in the main read-out, with a control signal flat, not every such curve was filed as active; inconclusive = small, poorly fitted or top-dose-only effect, or effect the other way, or a change in a side signal; inactive = no such curve, though single readings can be large or run the other way; also: potency is read from the fitted curve at half-maximal effect; % of control where 0% means no effect
Target sequence (Q99816 whole entry, looked up): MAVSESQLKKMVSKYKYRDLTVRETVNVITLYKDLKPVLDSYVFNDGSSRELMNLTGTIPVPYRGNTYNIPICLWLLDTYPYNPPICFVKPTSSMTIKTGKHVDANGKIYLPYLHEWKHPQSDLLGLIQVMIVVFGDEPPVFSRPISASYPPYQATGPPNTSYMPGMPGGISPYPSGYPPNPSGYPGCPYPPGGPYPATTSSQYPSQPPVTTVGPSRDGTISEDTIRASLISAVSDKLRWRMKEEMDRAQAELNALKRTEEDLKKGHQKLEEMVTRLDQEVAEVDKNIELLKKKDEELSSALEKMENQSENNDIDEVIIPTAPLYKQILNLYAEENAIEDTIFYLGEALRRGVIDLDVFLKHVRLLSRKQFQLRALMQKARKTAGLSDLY
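Fluorescence polarization binding of Tsg101 binding domain (10 uM final) to FITC-labeled PTAP peptide (50 nM final) in HEPES pH 7.5 buffer with NaCl, Tween 20, EDTA, TCEP. Compounds added before peptide; binding 20 min at RT.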
Nrf2 block = Nrf2 qHTS screen for inhibitors | A549 ARE-Fluc reporter, luciferase luminescence, 18-24 h | Potency, µM (highest dose often 46 µM), for inactives: at the top dose activity change, negative = inhibition, usual class: inhibitors | 360,000 compounds, 2.1% hits | AID 504444, 2011; also: potency is read from the fitted curve at half-maximal effect; % is scaled to controls: 0 for no effect and ±100 for the full control effect; nearly all actives have a fitted effect of over 60% in size
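Two sequential reads on A549 ARE_Fluc cells exposed to compound for 18-24 h: a CellTiter-Fluor fluorescence read for viability, then a luciferase luminescence read for Nrf2/ARE activity.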
miR-21 act = qHTS Assay for Modulators of miRNAs and/orActivators of miR-21; 340,000 tested, under 10 active; Potency, µM (doses to about 38.3 µM), for inactives: at the highest dose activity change, positive = activation, usual class: activators; HeLa miR-21 FLuc reporter, luciferase, 48 h;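 also: % of control where 0% means no effect; miR-21 action dims this reporter so a rising signal means less miR-21 action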
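HeLa miR-21-FLuc reporter line, endogenous miR-21; 2000 cells/well in DMEM/10% FBS; compound titration up to ~40uM final, 48 h, 37 degree Celsius; luciferase detection reagent, 15 min lysis, CCD luminescence.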
A549 tox-1 = Nrf2 qHTS screen for inhibitors: counterscreen for cytotoxicity; A549 ARE-Fluc cells, CellTiter-Fluor viability, 18-24 h; Potency, µM (highest dose often 46 µM), without a hit: at the top dose activity change, negative = cytotoxicity, usual class: inhibitors; AID 504648, 2011; 390,000 compounds, 0.16% hits; also: potency is read from the fitted curve at half-maximal effect; % is scaled to controls: 0 for no effect and ±100 for the full control effect
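Cytotoxicity counterscreen: CellTiter-Fluor fluorescence was measured in A549 ARE_Fluc cells after 18-24 h of compound exposure in a concentration series. The subsequent BugLite luminescent read reports ARE-luciferase activity.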
FLuc counter 3 = Nrf2 qHTS screen for inhibitors: Purified Fluc Biochemical Counterscreen for Hit Validation. shares compounds with Nrf2 block. purified firefly luciferase, luminescence inhibition. Potency, µM (series often up to 57.5 µM), inactives show top-dose activity change, negative = inhibition, hits mostly inhibitors. 1,400 compounds, 4% hits. AID 720522, 2013; also: potency is read from the fitted curve at half-maximal effect; % is scaled to controls: 0 for no effect and ±100 for the full control effect; nearly all actives have a fitted effect of over 65% in size
A549 tox-2 = Nrf2 qHTS screen for inhibitors: A549 ARE-Fluc Cytotoxicity Counterscreen for Hit Validation. shares compounds with Nrf2 block. A549 ARE-Fluc cells, cytotoxicity counterscreen. Potency, µM (top dose mostly 46.1 µM), without a hit: top-dose activity change, negative = cytotoxicity, actives largely listed as inhibitors. 1,400 compounds, 2% hits. AID 720523, 2013;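 also: potency is read from the fitted curve at half-maximal effect; cells exposed to compounds for 18 to 24 hours; % is scaled to controls: 0 for no effect and ±100 for the full control effect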
ARE-Fluc inh = Nrf2 qHTS screen for inhibitors: Nrf2 A549 ARE-Fluc Confirmation Assay for Hit Validation; shares compounds with Nrf2 block; A549 ARE-firefly luciferase reporter, luminescence; Potency, µM (top dose mostly 46.1 µM), for the others: at the top dose activity change, negative = inhibition, usual class: inhibitors; 1,400 compounds, 74% hits; also: potency is read from the fitted curve at half-maximal effect; % is scaled to controls: 0 for no effect and ±100 for the full control effect; nearly all actives have a fitted effect of over 65% in size
Starred values were filed as active, the others as inactive; ? = inconclusive; . = no result given. In the library only some 2.1% were active in any assay of this set; here they are far more common. Unless noted, calls follow the shape of the dose curve; as a rule, active = well fitted curve in the direction sought with a large enough effect; inconclusive = small, poorly fitted or top-dose-only effect, or another doubt; inactive = no such curve, though single readings can be large; an effect the other way counts as inactive or inconclusive.

SMILES | GRP78 ERSR act | Nrf2 ARE act | TSG101-PTAP inh | Nrf2 block | miR-21 act | A549 tox-1 | FLuc counter 3 | A549 tox-2 | ARE-Fluc inh
CCCCC/C=C\C/C=C\C/C=C\C/C=C\CCCC(=O)NCCCl | 6% | . | . | . | . | . | . | . | .
COc1cc2c(cc1OC)[C@H]1C(=O)c3ccc4c(c3O[C@H]1CO2)C[C@@H](C(C)(C)O)O4 | -4% | 4% | -9% | ? | . | 6% | . | . | .
COc1ccc(C[C@H]2NC[C@H](O)[C@@H]2OC(C)=O)cc1 | -7% | . | . | . | . | . | . | . | .
Cc1cccc(N2C(=O)CSC23C(=O)N(CC(=O)Nc2cccc(Cl)c2)c2ccccc23)c1 (stereo not drawn) | -2% | 0% | . | ? | ? | -24% | . | . | .
CCOC(=O)c1ncn2c1CN(C)C(=O)c1cc(F)ccc1-2 | -5% | 0% | 1% | 2.1µM* | -4% | -8% | 3% | -8% | 7.3µM*
CCCCCn1c(=O)c(C(=O)Nc2nc3ccccc3[nH]2)c(O)c2ccccc21 | -2% | 0% | 0% | 2.6µM* | -8% | ? | 3% | ? | 6.5µM*
CC(C)OC(=O)C(O)(c1ccc(Cl)cc1)c1ccc(Cl)cc1 | -11% | . | . | . | . | . | . | . | .
Nc1c(C(=O)Nc2ccc(Cl)cc2)sc2nc3c(cc12)N1CCC3CC1 | -3% | 1% | . | ? | 12% | -5% | . | . | .
COc1cc2nc(CN3CC=C(c4ccccc4)CC3)[nH]c(=O)c2cc1OC | 3% | 0% | 0% | 2.3µM* | . | ? | -3% | ? | .
Nc1c(C(=O)Nc2ccc(Cl)c(C(F)(F)F)c2)sc2nc3c(cc12)N1CCC3CC1 | -5% | 1% | . | 6.5µM* | ? | -23% | -17% | ? | 7.3µM*
C[S@@](=O)CCCCN=C=S | -8% | . | . | . | . | . | . | . | .
O=C(NCc1ccc(Cl)cc1)C1CCN(C(=O)c2cnn(-c3ccccc3)c2-n2cccc2)CC1 | 5% | 7% | . | ? | 23% | -20% | . | . | .
OCC(Br)(Br)Br | -1% | . | . | . | . | . | . | . | .
CCCCn1c(=O)c(C(=O)Nc2nc3ccccc3[nH]2)c(O)c2ccccc21 | . | . | . | . | -14% | . | . | . | .
C#CCCC[C@@H]1OC(=O)CNC(=O)C([C@@H](C)CC)NC(=O)[C@@H]2CCCN2C(=O)C([C@@H](C)CC)OC(=O)[C@H](Cc2ccccc2)N(C)C(=O)[C@H](C(C)C)NC(=O)C1(C)C (stereo partly drawn) | -2% | -2% | . | . | . | . | . | . | .
CC(=O)OC1C(O)C(C)OC(OC2C(OC(=O)C3CCC4C(C3)OC3(CC(OC(=O)/C=C/c5ccccc5)C(C)CO3)C43CO3)OC(C)C(O)C2OC(C)=O)C1O (stereo not drawn) | -4% | -1% | -4% | 0.023µM* | . | ? | -11% | -3% | 6.5µM*
COc1nn(CSP(=S)(OC)OC)c(=O)s1 | -5% | . | . | . | . | . | . | . | .
C[C@@]12CC(=O)[C@H]3[C@@H](CCC4=CC(=O)CC[C@]43C)[C@H]1CCC2=O | 7% | . | . | . | . | . | . | . | .
CC(=NNC(=S)N1CC2CCC(CC2)C1)c1nccs1 | 16% | 6% | -2% | 1.5µM* | . | ? | 19µM* | ? | 2.9µM*
N#Cc1cc2c(nc1SCC(=O)Nc1ccc(C(F)(F)F)cc1)C1CCN2CC1 | 0% | 0% | . | 8.2µM* | ? | -11% | 1% | -3% | 12µM*
CCCCCCCCCCCCCCCC[n+]1ccccc1 | -11% | -4% | 0% | 8.2µM* | . | ? | -14% | -12% | 8.2µM*
N#Cc1cc2c(nc1SCC(=O)Nc1ccc(Cl)c(C(F)(F)F)c1)C1CCN2CC1 | 0% | 0% | . | 7.3µM* | ? | -19% | -1% | -30% | 7.3µM*
CC12CC(=O)C3C(CCC4CC(=O)C=CC43C)C1CCC2=O (stereo not drawn) | -4% | 0% | -5% | 3.3µM* | . | -12% | 2% | -15% | 2.6µM*
Cc1ccc(NC(=O)C2CCN(C(=O)c3cnn(-c4ccccc4)c3-n3cccc3)CC2)cc1Cl | -2% | 0% | . | ? | 28% | -24% | . | . | .
CC(=O)OC(C)(C)/C=C/C(=O)C(C)(O)C1[C@H](O)C[C@@]2(C)C3CC=C4C(CC[C@@H](O)C4(C)C)[C@]3(CO)C(=O)C[C@]12C (stereo partly drawn) | -13% | 27% | 0% | 0.23µM* | ? | 0.26µM* | 3% | ? | 0.16µM*
SMILES | GRP78 ERSR act | Nrf2 ARE act | TSG101-PTAP inh | Nrf2 block | miR-21 act | A549 tox-1 | FLuc counter 3 | A549 tox-2 | ARE-Fluc inh
C[C@@H]1C[C@@H]([C@H](O)CC2CC(=O)NC(=O)C2)C(=O)[C@@H](C)C1 | -5% | -3% | 1% | 0.58µM* | . | ? | -11% | -29% | 5.8µM*
CCCCCCC[n+]1ccc(-c2cc[n+](CCCCCCC)cc2)cc1 | -4% | 0% | -1% | 2.6µM* | 28% | -23% | -8% | -22% | 8.2µM*
CC(=O)OC1(C)CC(C)C(=O)C(C(O)CC2CC(=O)NC(=O)C2)C1 (stereo not drawn) | -6% | -6% | -2% | 0.058µM* | . | ? | 1% | -2% | 5.2µM*
COc1ccc(NC(=O)CSc2nc(-c3ccco3)cc(C(F)(F)F)n2)cc1OC | -3% | 0% | . | 1.6µM* | 16% | -11% | -2% | -8% | 2.3µM*
CCOP(=S)(OCC)OCCSCC | -3% | . | . | . | . | . | . | . | .
O=C(CN1CCCC2CCCCC21)c1ccc(I)cc1 (stereo not drawn) | -3% | . | . | . | . | . | . | . | .
COc1ccc(CC2NCC(O)C2OC(C)=O)cc1 (stereo not drawn) | -6% | -5% | -6% | 0.46µM* | . | ? | 1% | -5% | 1.5µM*
COCCN(C(=O)CCl)c1c(C)cccc1C | -7% | . | . | . | . | . | . | . | .
